# Assay results from PubChem BioAssay AID1494157 (National Center for Advancing Translational Sciences (NCATS), 2020).
# Results filed as inconclusive are left out. Unmarked numbers belong to inactive results. Activity calls are given as the source filed them. Calls come from the whole dose curve.
# Experiment: Confirmatory qHTS for inhibitors of MERS-S pseudo-typed particle cell entry
# Conditions: MERS-S pseudotyped particle entry, luciferase reporter; series mostly up to 57.1 µM
Compound,Potency,"activity change, negative = inhibition"
COc1ccc2cc3[n+](cc2c1OC)CCc1cc2c(cc1-3)OCO2,9.61 µM (active),–
CCCCCCCCCCCCOCCOCCOCCOCCOCCOCCOCCOCCOCCO,7.64 µM (active),–
CN1CC[C@H](CN2c3ccccc3Sc3ccccc32)C1,15.2 µM (active),–
Cc1cn([C@H]2C[C@H](N=[N+]=[N-])[C@@H](CO)O2)c(=O)[nH]c1=O,0.242 µM (active),–
CC(C)(C)C(=O)OCOP(=O)(COCCn1cnc2c(N)ncnc21)OCOC(=O)C(C)(C)C,0.0304 µM (active),–
CCCCCCCCCCCCCC[n+]1ccc(C)cc1,2.41 µM (active),–
CC(C)OC(=O)OCOP(=O)(CO[C@H](C)Cn1cnc2c(N)ncnc21)OCOC(=O)OC(C)C,0.0192 µM (active),–
C=C1c2c(Cl)ccc(O)c2C(O)=C2C(=O)[C@@]3(O)C(O)=C(C(N)=O)C(=O)[C@@H](N(C)C)[C@@H]3[C@@H](O)[C@H]12,19.2 µM (active),–
CC(=O)N1CCN(c2ccc(OC[C@H]3CO[C@](Cn4ccnc4)(c4ccc(Cl)cc4Cl)O3)cc2)CC1,7.64 µM (active),–
CC[C@@H]([C@H](C)O)n1ncn(-c2ccc(N3CCN(c4ccc(OC[C@@H]5CO[C@@](Cn6cncn6)(c6ccc(F)cc6F)C5)cc4)CC3)cc2)c1=O,7.64 µM (active),–
COc1cccc2c1C(=O)c1c(O)c3c(c(O)c1C2=O)C[C@@](O)(C(C)=O)C[C@@H]3O[C@H]1C[C@H](N)[C@H](O)[C@H](C)O1,3.83 µM (active),–
COC(=O)C1=C(C)NC(C)=C(C(=O)OCC(C)C)C1c1ccccc1[N+](=O)[O-] (centres undefined),19.2 µM (active),–
COc1ccc(Cc2nccc3cc(OC)c(OC)cc23)cc1OC,4.82 µM (active),–
CC(C)C[C@H](NC(=O)[C@H](CCc1ccccc1)NC(=O)CN1CCOCC1)C(=O)N[C@@H](Cc1ccccc1)C(=O)N[C@@H](CC(C)C)C(=O)[C@@]1(C)CO1,0.192 µM (active),–
C[C@@H]1CCO[C@H]2Cn3cc(C(=O)NCc4ccc(F)cc4F)c(=O)c(O)c3C(=O)N12,0.0043 µM (active),–
N=C(N)c1ccc(OCCCCCOc2ccc(C(=N)N)cc2)cc1,12.1 µM (active),–
CCOc1cc2ncc(C#N)c(Nc3ccc(OCc4ccccn4)c(Cl)c3)c2cc1NC(=O)/C=C/CN(C)C,–,-18.9% [at 11.2 µM]
C=CC(=O)Nc1cc(Nc2nccc(-c3cn(C)c4ccccc34)n2)c(OC)cc1N(C)CCN(C)C,6.81 µM (active),–
O=C(Nc1ccc([N+](=O)[O-])cc1Cl)c1cc(Cl)ccc1O,0.857 µM (active),–
COc1cccc2c1C(=O)c1c(O)c3c(c(O)c1C2=O)C[C@@](O)(C(=O)CO)C[C@@H]3O[C@H]1C[C@H](N)[C@@H](O)[C@H](C)O1,3.83 µM (active),–
CC(CN(C)C)CN1c2ccccc2CCc2ccccc21 (centres undefined),17.1 µM (active),–
CN(C)CC/C=C1\c2ccccc2Sc2ccc(Cl)cc21,8.57 µM (active),–
CN1CCC(=C2c3ccccc3CCc3sccc32)CC1,15.2 µM (active),–
Nc1nc(Cl)nc2c1ncn2C1CC(O)C(CO)O1 (centres undefined),12.1 µM (active),–
C[n+]1c2cc(N)ccc2cc2ccc(N)cc21 (tested in a mixture with another compound),1.92 µM (active),–
CN1CCC(=C2c3ccccc3C=Cc3ccccc32)CC1,19.2 µM (active),–
CN(C)CCOC(c1ccccc1)c1ccc(Br)cc1 (centres undefined),17.1 µM (active),–
CCSc1ccc2c(c1)N(CCCN1CCN(C)CC1)c1ccccc1S2,13.6 µM (active),–
COc1cc(N)c(Cl)cc1C(=O)NC1CCN(CCCOc2ccc(F)cc2)CC1OC (centres undefined),15.2 µM (active),–
